According to publication PMC11995724, “Antibiotic target discovery by integrated phenotypic and activity-based profiling of electrophilic fragments” (Cell chemical biology, 2025):
About 75 (2%) of roughly 3,200 compounds showed an effect of 50% or more. This is one part of a sample in which strong results are shown more often than they occur.

The compounds below were run on T1, S. aureus MSSA476. Details: relative growth, OD600, TSB; 25 µM; inhibitor.
T1 construct: MSSA476
Design: species or system S. aureus MSSA476 (TSB) or V. cholerae SAD30 (LB); 384-well bacterial growth screen at 25 uM, OD600 relative to DMSO control
`CCC(NC(=O)CCl)c1c(C)noc1C` (stereo not drawn) [7-D03, 2-chloro-N-[1-(3,5-dimethyl-1,2-oxazol-4-yl)propyl]acetamide] was tested, and the “% of control remaining” value was 95.4474%.
For `C=CC(=O)Nc1cc(NC(=O)C2(OC)CCOC2)ccc1F` (stereo not drawn) [3-D05, N-[4-fluoro-3-(prop-2-enamido)phenyl]-3-methoxyoxolane-3-carboxamide], the “% of control remaining” value was 96.8219%.
For `C=CC(=O)N(C)CC(=O)N1CCC2(CC1)CC2c1nnc(C(C)C)o1` (stereo not drawn) [2-N22, N-methyl-N-(2-oxo-2-{1-[5-(propan-2-yl)-1,3,4-oxadiazol-2-yl]-6-azaspiro[2.5]octan-6-yl}ethyl)prop-2-enamide], the “% of control remaining” value was 98.8686%.
`Cl.O=C(CCl)NC1CCN(Cc2cscn2)CC1` [7-H04, 2-chloro-N-{1-[(1,3-thiazol-4-yl)methyl]piperidin-4-yl}acetamide hydrochloride] was tested, and the “% of control remaining” value was 88.2261%.
With `N#Cc1cc([N+](=O)[O-])ccc1NC(=O)CCl` [4-O09, 2-chloro-N-(2-cyano-4-nitrophenyl)acetamide] the “% of control remaining” value was 100.619%.
With `C=CC(=O)Nc1ccc(C(=O)NC2CCN(S(C)(=O)=O)CC2)cc1` [2-M21, N-(1-methanesulfonylpiperidin-4-yl)-4-(prop-2-enamido)benzamide] the “% of control remaining” value was 120.801%.
For `CCOC(=O)c1[nH]c(C)c(C(=O)CCl)c1C` [10-A10, ethyl 4-(2-chloroacetyl)-3,5-dimethyl-1H-pyrrole-2-carboxylate], the “% of control remaining” value was 136.563%.
With `O=C1C=CC(=O)N1c1ccc2ccccc2c1` [10-D07, 1-(naphthalen-2-yl)-2,5-dihydro-1H-pyrrole-2,5-dione] the “% of control remaining” value was 3.125%.
`Cc1cc(C(=O)CCl)c(C)n1CCc1ccccc1` [10-B18, 2-chloro-1-[2,5-dimethyl-1-(2-phenylethyl)-1H-pyrrol-3-yl]ethan-1-one] was tested, and the “% of control remaining” value was 102.188%.
With `Cc1cc(C)cc(-n2c(C)cc(C(=O)CCl)c2C)c1` [10-E04, 2-chloro-1-[1-(3,5-dimethylphenyl)-2,5-dimethyl-1H-pyrrol-3-yl]ethan-1-one] the “% of control remaining” value was 128.438%.
In the case of `COc1cc(C=C(C#N)C(=O)NC2CCCCC2)cc(Cl)c1O` [8-H21, 3-(3-chloro-4-hydroxy-5-methoxyphenyl)-2-cyano-N-cyclohexylprop-2-enamide], the “% of control remaining” value is reported as 104.564%.
For `CCN(c1ccc(C(=O)CCl)cc1)S(C)(=O)=O` [10-F04, N-[4-(2-chloroacetyl)phenyl]-N-ethylmethanesulfonamide], the “% of control remaining” value was 2.1875%.
In the case of `O=C(CCl)Cc1cccc(Cl)c1` [10-E17, 1-chloro-3-(3-chlorophenyl)propan-2-one], the “% of control remaining” value is reported as 119.375%.
`O=C1C=CC(=O)N1CCc1ccccc1` [10-E20, 1-(2-phenylethyl)-2,5-dihydro-1H-pyrrole-2,5-dione] was tested, and the “% of control remaining” value was 58.4375%.
With `Cn1c(-c2ccccc2)c(C(=O)CCl)c2ccccc21` [10-N04, 2-chloro-1-(1-methyl-2-phenyl-1H-indol-3-yl)ethan-1-one] the “% of control remaining” value was 49.0625%.
In the case of `O=C(CCl)NCC(=O)Nc1ccc(F)c(F)c1` [4-L16, 2-chloro-N-{[(3,4-difluorophenyl)carbamoyl]methyl}acetamide], the “% of control remaining” value is reported as 109.004%.
`CC(=O)NCCc1cc(C(=O)CCl)ccc1F` [10-O05, N-{2-[5-(2-chloroacetyl)-2-fluorophenyl]ethyl}acetamide] was tested, and the “% of control remaining” value was 128.438%.
In the case of `O=C1C=CC(=O)N1c1ccc(Oc2ccccc2)cc1` [10-F17, 1-(4-phenoxyphenyl)-2,5-dihydro-1H-pyrrole-2,5-dione], the “% of control remaining” value is reported as 36.875%.
In the case of `Cc1cc(C=C(C#N)C(=O)Nc2ccccc2)c(C)n1C1CC1` [8-E14, 2-cyano-3-(1-cyclopropyl-2,5-dimethyl-1H-pyrrol-3-yl)-N-phenylprop-2-enamide], the “% of control remaining” value is reported as 129.793%.
`CC(NC(=O)C(C#N)=Cc1ccccc1F)c1ccccc1` (stereo not drawn) [8-P16, 2-cyano-3-(2-fluorophenyl)-N-(1-phenylethyl)prop-2-enamide] was tested, and the “% of control remaining” value was 79.0041%.
`O=C(CCl)c1sccc1Cl` [10-K11, 2-chloro-1-(3-chlorothiophen-2-yl)ethan-1-one] was tested, and the “% of control remaining” value was 10.3125%.
`C=CC(=O)N(C)CC(=O)Nc1ccc(N2C[C@@H](C)O[C@@H](C)C2)cc1` [3-H08, N-[({4-[(2R,6S)-2,6-dimethylmorpholin-4-yl]phenyl}carbamoyl)methyl]-N-methylprop-2-enamide] was tested, and the “% of control remaining” value was 117.719%.
In the case of `O=C1CCc2cc(C(=O)CCl)c(F)cc2N1` [10-O20, 6-(2-chloroacetyl)-7-fluoro-1,2,3,4-tetrahydroquinolin-2-one], the “% of control remaining” value is reported as 3.75%.
`CCC(=O)Nc1ccc(C(=O)CCl)cc1` [10-C03, N-[4-(2-chloroacetyl)phenyl]propanamide] was tested, and the “% of control remaining” value was 1.5625%.
`Cc1cc(C(=O)CCl)c(C)n1-c1ccc(Cl)c(Cl)c1` [10-D18, 2-chloro-1-[1-(3,4-dichlorophenyl)-2,5-dimethyl-1H-pyrrol-3-yl]ethan-1-one] was tested, and the “% of control remaining” value was -0.3125%.
In the case of `C[C@H]1CN(C(=O)CCl)CCN1C(=O)c1cscn1` [5-L05, 2-chloro-1-[(3S)-3-methyl-4-(1,3-thiazole-4-carbonyl)piperazin-1-yl]ethan-1-one], the “% of control remaining” value is reported as 92.5319%.
In the case of `C=CC(=O)N1CCCCC1c1noc(C2CC2)n1` (stereo not drawn) [3-K12, 1-[2-(5-cyclopropyl-1,2,4-oxadiazol-3-yl)piperidin-1-yl]prop-2-en-1-one], the “% of control remaining” value is reported as 93.3391%.
For `Cn1c(=O)oc2cc(C(=O)CCl)ccc21` [10-F07, 6-(2-chloroacetyl)-3-methyl-2,3-dihydro-1,3-benzoxazol-2-one], the “% of control remaining” value was 93.125%.
`C=CC(=O)NC(Cn1cncn1)c1ccccc1` (stereo not drawn) [3-F17, N-[1-phenyl-2-(1H-1,2,4-triazol-1-yl)ethyl]prop-2-enamide] was tested, and the “% of control remaining” value was 118.415%.
In the case of `Cc1ccc(C)c(NC(=O)C(C#N)=Cc2ccc3c(c2)OCCO3)c1` [8-L11, 2-cyano-3-(2,3-dihydro-1,4-benzodioxin-6-yl)-N-(2,5-dimethylphenyl)prop-2-enamide], the “% of control remaining” value is reported as 108.216%.
For `CCCCNC(=O)C(C#N)=Cc1c(Cl)cccc1Cl` [9-J11, N-butyl-2-cyano-3-(2,6-dichlorophenyl)prop-2-enamide], the “% of control remaining” value was 79.4007%.
With `CC(=O)NCc1ccc(C2CCCN2C(=O)CCl)o1` (stereo not drawn) [5-P13, N-({5-[1-(2-chloroacetyl)pyrrolidin-2-yl]furan-2-yl}methyl)acetamide] the “% of control remaining” value was 100.182%.
`CC(Cl)C(=O)N1CCCC(NS(=O)(=O)c2cccc(F)c2)C1` (stereo not drawn) [7-C13, N-[1-(2-chloropropanoyl)piperidin-3-yl]-3-fluorobenzene-1-sulfonamide] was tested, and the “% of control remaining” value was 102.355%.
In the case of `C=CC(=O)N1CCCC1c1nc(N(C)C)no1` (stereo not drawn) [2-C21, 1-{2-[3-(dimethylamino)-1,2,4-oxadiazol-5-yl]pyrrolidin-1-yl}prop-2-en-1-one], the “% of control remaining” value is reported as 104.439%.
`N#CC(=Cc1cnc2ccc(C#N)cn12)C(=O)Nc1ccc(F)cc1` [9-E20, 2-cyano-3-{6-cyanoimidazo[1,2-a]pyridin-3-yl}-N-(4-fluorophenyl)prop-2-enamide] was tested, and the “% of control remaining” value was 103.67%.
For `COc1ccc(C2=NN(C(=O)CCl)C(c3cccc(C)c3)C2)cc1` (stereo not drawn) [4-G20, 2-chloro-1-[3-(4-methoxyphenyl)-5-(3-methylphenyl)-4,5-dihydro-1H-pyrazol-1-yl]ethan-1-one], the “% of control remaining” value was 10.2906%.
In the case of `Cc1cc(C(=O)CCl)c(C)n1-c1cccc(Cl)c1` [10-N18, 2-chloro-1-[1-(3-chlorophenyl)-2,5-dimethyl-1H-pyrrol-3-yl]ethan-1-one], the “% of control remaining” value is reported as 100.313%.
With `COc1ccc(-n2c(C)cc(C(=O)CCl)c2C)cc1` [10-I12, 2-chloro-1-[1-(4-methoxyphenyl)-2,5-dimethyl-1H-pyrrol-3-yl]ethan-1-one] the “% of control remaining” value was 127.813%.
For `N#CCCSc1ccccc1NC(=O)CCl` [6-N12, 2-chloro-N-{2-[(2-cyanoethyl)sulfanyl]phenyl}acetamide], the “% of control remaining” value was 88.439%.
